The source of these data is PubChem BioAssay (NCI).

Experiment in all cases: NCI-60 one-dose screen, 48 h (100 = growth as untreated, 0 = no growth, -100 = all killed)
Conditions in all cases: 10 µM unless noted

Assay [1] relates to SR leukemia.
Assay [2] has as its system RPMI-8226 leukemia.
In assay [3] the test system is OVCAR-8 ovarian.
In assay [4] the test system is OVCAR-5 ovarian.
Assay [5] deals with SK-OV-3 ovarian.
Assay [6] deals with IGROV1 ovarian.
The subject of assay [7] is OVCAR-3 ovarian.
Assay [8] concerns HS 578T breast.
For assay [9], the system named is NCI/ADR-RES ovarian.
Assay [10] has as its system T-47D breast.
For assay [11], the system named is MDA-MB-435 melanoma.
Assay [12] has as its system SW-620 colon.
For assay [13], the system named is MCF7 breast.
Assay [14] relates to HCT-116 colon.
The subject of assay [15] is HCC-2998 colon.
For assay [16], the system named is KM12 colon.
For assay [17], the system named is BT-549 breast.

The panel holds about 83,000 compounds, 20% with a hit somewhere; the sample as a whole holds those more often.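 The endpoint reported here, percent growth, reads 100 for growth as untreated, 0 for no net growth and -100 for all cells dead.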 Values without a mark were called inactive. Activity calls are given as the source filed them. How the source made its calls: active means growth percent below 10; inactive means the rest.

Take `CC1(C)CC[C@]2(C(N)=O)CC[C@]3(C)C(=CC[C@@H]4[C@@]5(C)C/C(=C/c6cccnc6)C(=O)C(C)(C)[C@@H]5CC[C@]43C)[C@@H]2C1`: the growth in [1] was 8.68% [100 µM] (active); in assay [2], -37.1% [100 µM] (active); in assay [3], -21.6% [100 µM] (active); in assay [4] it was -64% [100 µM] (active); in assay [5], 6.72% [100 µM] (active); in assay [6], -29.5% [100 µM] (active). For the same compound, the growth in [7] was -64.2% [100 µM] (active); in assay [8] it was 1.61% [100 µM] (active); in [9], -25.7% [100 µM] (active); in [10], 2.41% [100 µM] (active); in assay [11], -34.6% [100 µM] (active); in assay [12], -32.4% [100 µM] (active). Further, the growth in assay [13] is -9.32% [100 µM] (active); in [14], -48.2% [100 µM] (active); in assay [15], -73.4% [100 µM] (active); in assay [16], -37.2% [100 µM] (active).
For the compound `COC(=O)[C@]1(C)CC[C@]2(C)CC[C@]3(C)C(=CC(=O)[C@@H]4[C@@]5(C)CCC(=O)NC(C)(C)[C@@H]5CC[C@]43C)[C@@H]2C1`, the growth in assay [1] is 32.7% [100 µM]; in [2], -44.5% [100 µM] (active); in assay [3], -39.8% [100 µM] (active); in assay [4], -60.8% [100 µM] (active); in assay [5], -16.8% [100 µM] (active); in [6], -55.5% [100 µM] (active). In addition, the growth in assay [7] is -70.4% [100 µM] (active); in assay [8] it was -30.4% [100 µM] (active); in assay [9], -71.9% [100 µM] (active); in assay [10], -10.7% [100 µM] (active); in [17], -78.6% [100 µM] (active); in assay [11], -48.8% [100 µM] (active). For the same compound, the growth was -54.8% [100 µM] (active) in assay [12], -49.7% [100 µM] (active) in assay [13], -89.2% [100 µM] (active) in assay [15] and -80.1% [100 µM] (active) in assay [16].
With `O=c1cc(-c2ccccc2)oc2cc(OCc3cn(Cc4ccc(F)cc4)nn3)cc(O)c12`, the growth was 96.8% [100 µM] in [1]; 93.7% [100 µM] in [2]; 20.4% [100 µM] in assay [3]; 83.7% [100 µM] in assay [4]; 20.6% [100 µM] in assay [5]; 31.2% [100 µM] in [6]. In addition, the growth is 61.7% [100 µM] in [7]; 9.08% [100 µM] (active) in assay [8]; 43.2% [100 µM] in assay [9]; 44.2% [100 µM] in assay [10]; 16.3% [100 µM] in [17]; 98.2% [100 µM] in assay [11]. Moreover, the growth was 102% [100 µM] in assay [12]; 65.7% [100 µM] in [13]; 48.5% [100 µM] in assay [14]; 100% [100 µM] in [15]; 99.4% [100 µM] in assay [16].
In the case of `C=C(C)[C@@H]1CC[C@]2(C)[C@H](CC=C3[C@@H]4[C@@H](C)[C@H](C)CC[C@]4(C(N)=O)CC[C@]32C)[C@@]1(C)CCC#N`, the growth in [1] was 30.2% [100 µM]; in assay [2], -21.1% [100 µM] (active); in assay [3], 3.49% [100 µM] (active); in [4], 1.03% [100 µM] (active); in assay [5], 5.31% [100 µM] (active); in assay [6] it was 7.81% [100 µM] (active). In addition, the growth in assay [7] is -53.6% [100 µM] (active); in [9], -32% [100 µM] (active); in [10] it was 5.58% [100 µM] (active); in [17], -25.4% [100 µM] (active); in [11] it was 1.04% [100 µM] (active); in assay [12], 7.86% [100 µM] (active). Moreover, the values for the growth in assay [13], in assay [14] and in assay [15] were 2.14% [100 µM] (active), -43.8% [100 µM] (active) and -22.4% [100 µM] (active), respectively.
For `CCOC(=O)c1cc(C#N)n2ncc3ccccc3c12`, the growth in assay [1] is 98.4%; in assay [2], 105%; in assay [3], 97.7%; in assay [4], 84.7%; in assay [5], 107%; in assay [6] it was 92.4%. Also, the growth is 103% in [7]; 97.7% in assay [9]; 92.2% in assay [10]; 91.5% in [17]; 103% in assay [11]; 98% in [12]. Besides, the growth was 87.2% in assay [13], 90.8% in assay [14], 104% in [15] and 102% in assay [16].
Turning to `CC(C)=CC/C=C(/C)[C@H]1CC[C@]2(C)[C@@H]1CC[C@@H]1[C@@]3(C)CCCNC(C)(C)[C@@H]3CC[C@]12C`, the growth was 15.2% [100 µM] in assay [1]; -40.1% [100 µM] (active) in [2]; -29.5% [100 µM] (active) in [3]; -85.9% [100 µM] (active) in assay [4]; -66.8% [100 µM] (active) in assay [5]; -74.1% [100 µM] (active) in assay [6]. For the same compound, the growth in assay [7] is -47.8% [100 µM] (active); in assay [8] it was -50.2% [100 µM] (active); in assay [9], -69.6% [100 µM] (active); in assay [10] it was -50.9% [100 µM] (active); in [17] it was -54.9% [100 µM] (active); in assay [11], -75.4% [100 µM] (active). For the same compound, the growth was -57.5% [100 µM] (active) in assay [12], -61% [100 µM] (active) in assay [14], -50.5% [100 µM] (active) in assay [15] and -57.4% [100 µM] (active) in [16].
Consider `NC(=O)c1cccc(-c2ccc(S(=O)(=O)Nc3ccc4c(c3)N(C(=O)C3CC3)CCC4)cc2)c1`, for which the growth in [1] was 50.5%; in assay [2], 43.7%; in [3], 57%; in assay [4], 64.8%; in assay [5], 38.2%; in [6], 37.1%. Besides, the growth in [7] was 15.8%; in assay [8], 17.9%; in [9], 104%; in assay [10], 26.1%; in assay [17] it was 96.7%; in [11] it was 1.89% (active). In addition, the growth was 32.3% in assay [12]; 22.9% in [13]; 98.2% in assay [14]; 64.5% in assay [15]; 18.9% in [16].
